A word on the inhibition: it is the relative decrease from the control value, in per cent.

Screen size: about 2,000 compounds; about 110 (5.5%) showed an effect of 50% or more. The entries come from a sample that favours strong results as a whole.

For the assay, the target named is Genome polyprotein (dengue virus type 2) (UniProt P29990).
Setting [1] is: Thailand/16681/1984, Concentration 25.0 uM, Number of replicates 1.0.

For the compound `CC(C)Cn1cccc(C(=O)Nc2ccncc2C(F)(F)F)c1=O`, the inhibition reads like this: (Thailand/16681/1984, Concentration 49.5 uM, Number of replicates 2.0, Standard deviation 5.23322293563183 %) -3.89%; (Thailand/16681/1984, Concentration 99.01 uM, Number of replicates 2.0, Standard deviation 0.16283923825626637 %) -4.73%; (Thailand/16681/1984, Concentration 198.0 uM, Number of replicates 2.0, Standard deviation 1.971758036933884 %) -6.94%.
Turning to `O=Cc1ccc(N2CCC(C(=O)N3CCN(C(=O)[C@H]4COc5ccccc5O4)CC3)CC2)cc1`, the inhibition under setting [1] came out at 13%.
As for `NCc1cccc(NC(=O)[C@H]2CC(F)(F)CN2C(=O)OCc2ccccc2)c1`, the inhibition by setting is: (Thailand/16681/1984, Concentration 49.5 uM, Number of replicates 2.0, Standard deviation 3.8817212285914895 %) -3.13%; (Thailand/16681/1984, Concentration 99.01 uM, Number of replicates 2.0, Standard deviation 4.048573795130085 %) -2.21%; (Thailand/16681/1984, Concentration 198.0 uM, Number of replicates 2.0, Standard deviation 4.090127173867097 %) -1.49%.
Take `O=Cc1ccc(N2CCC(C(=O)N(Cc3ccco3)Cc3cccs3)CC2)cc1`: under setting [1], the inhibition is 11%.
As for `Cc1cc(CO)c2cccc(NC(=O)c3ccc(N)nn3)c2n1`, the inhibition by setting is: (Thailand/16681/1984, Concentration 49.95 uM, Number of replicates 2.0, Standard deviation 1.176901179972867 %) 11%; (Thailand/16681/1984, Concentration 99.9 uM, Number of replicates 2.0, Standard deviation 1.886285239678155 %) 19.5%.
Consider `C[C@@H](Cc1ccc(C(F)(F)F)cc1)NC(=O)C1CCN(c2ccc(C=O)cc2)CC1`, for which, under setting [1], the inhibition was determined as 8.27%.
`O=Cc1ccc(N2CCC(C(=O)NCC34CC5CC(CC(C5)C3)C4)CC2)cc1`: the inhibition under setting [1] worked out at 11.8%.
In the case of `c1ccc2[nH]c(CN3CC[C@H](c4c[nH]c5ccccc45)C3)cc2c1`, the inhibition stood at 4.51% (Thailand/16681/1984, Concentration 49.5 uM, Number of replicates 2.0, Standard deviation 0.7608740215940771 %); 4.39% (Thailand/16681/1984, Concentration 99.01 uM, Number of replicates 2.0, Standard deviation 0.30587350380986955 %); 3.06% (Thailand/16681/1984, Concentration 198.0 uM, Number of replicates 2.0, Standard deviation 0.6449469231287406 %).
As to `Cc1c(Br)cnc(NC(=O)C2CCN(c3ccc(C=O)cc3)CC2)c1[N+](=O)[O-]`, under setting [1], the inhibition was 13.3%.
Turning to `Cc1nn(Cc2nnc(C(C)C)o2)cc1C1CCNCC1`, the inhibition (Thailand/16681/1984, Concentration 49.5 uM, Number of replicates 2.0, Standard deviation 1.2271984598057826 %) is -1.09%; the inhibition (Thailand/16681/1984, Concentration 99.01 uM, Number of replicates 2.0, Standard deviation 0.3137269789739955 %) is -1.28%; the inhibition (Thailand/16681/1984, Concentration 198.0 uM, Number of replicates 2.0, Standard deviation 0.585185347191749 %) is -1.14%.
Regarding `O=Cc1ccc(N2CCC(C(=O)N3CCN(c4ncccn4)CC3)CC2)cc1`, under setting [1], the inhibition turned out to be 13.4%.
On to `O=C(NC[C@H]1CCOC1)c1cc(Cl)ccc1NS(=O)(=O)c1ccc(Oc2ccccc2Cl)cc1`, for which the inhibition came out at 78.1% (Thailand/16681/1984, Concentration 49.5 uM, Number of replicates 2.0, Standard deviation 2.9570930238802475 %); 83.4% (Thailand/16681/1984, Concentration 99.01 uM, Number of replicates 2.0, Standard deviation 0.09728436725720986 %); 79% (Thailand/16681/1984, Concentration 198.0 uM, Number of replicates 2.0, Standard deviation 0.16101849440059574 %).
Consider `O=C(N[C@H]1CCOC1)c1cc(Cl)ccc1NS(=O)(=O)c1ccc(Oc2ccccc2Cl)cc1`, for which the inhibition turned out to be 64.1% (Thailand/16681/1984, Concentration 49.5 uM, Number of replicates 2.0, Standard deviation 0.8156312071794307 %); 63.6% (Thailand/16681/1984, Concentration 99.01 uM, Number of replicates 2.0, Standard deviation 0.42939613872644544 %); 53% (Thailand/16681/1984, Concentration 198.0 uM, Number of replicates 2.0, Standard deviation 0.707503298737338 %).
For `O=S(=O)(NC1CCCCC1)c1ccc(Oc2ccccc2Cl)cc1`, the inhibition by setting is: (Thailand/16681/1984, Concentration 49.5 uM, Number of replicates 2.0, Standard deviation 1.7919780415060578 %) 0.164%; (Thailand/16681/1984, Concentration 99.01 uM, Number of replicates 2.0, Standard deviation 2.26588512977007 %) 2.51%; (Thailand/16681/1984, Concentration 198.0 uM, Number of replicates 2.0, Standard deviation 2.2194744531827233 %) 5.38%.
Consider `Cc1cc(CN)c2cccc(Cl)c2n1`, for which the inhibition runs as follows: (Thailand/16681/1984, Concentration 49.95 uM, Number of replicates 2.0, Standard deviation 5.413623438036859 %) -7.74%; (Thailand/16681/1984, Concentration 99.9 uM, Number of replicates 2.0, Standard deviation 5.696602605148216 %) -7.99%.
For `CN(CCO[Si](C)(C)C(C)(C)C)C(=O)C1CCN(c2ccc(C=O)cc2)CC1`, under setting [1], the inhibition amounted to 11.8%.
Take `Cc1cc(CO)c2cccc(Cc3cccc(NC(=O)C(=O)c4ccco4)c3)c2n1`: the inhibition by setting is: (Thailand/16681/1984, Concentration 49.95 uM, Number of replicates 2.0, Standard deviation 2.5499602835301056 %) -0.234%; (Thailand/16681/1984, Concentration 99.9 uM, Number of replicates 2.0, Standard deviation 0.7837509937910023 %) -0.946%.
As for `Cc1cc(C(=O)N2CCN(C(=O)c3cc(C(C)(F)F)n[nH]3)CC2)cc2nn[nH]c12`, the inhibition by setting is: (Thailand/16681/1984, Concentration 49.5 uM, Number of replicates 2.0, Standard deviation 0.5040908488530289 %) 1.22%; (Thailand/16681/1984, Concentration 99.01 uM, Number of replicates 2.0, Standard deviation 0.07028947937337628 %) 1.9%; (Thailand/16681/1984, Concentration 198.0 uM, Number of replicates 2.0, Standard deviation 0.7181064342983147 %) 2.65%.
For the compound `O=Cc1ccc(N2CCC(C(=O)N[C@@H](CCO)c3ccccc3F)CC2)cc1`, under setting [1], the inhibition is 11.4%.
`CNC(=O)[C@H]1CN(S(=O)(=O)c2ccc(Oc3ccccc3Cl)cc2)CCO1`: the inhibition is, setting by setting: (Thailand/16681/1984, Concentration 49.5 uM, Number of replicates 2.0, Standard deviation 0.2669928674711758 %) -4.8%; (Thailand/16681/1984, Concentration 99.01 uM, Number of replicates 2.0, Standard deviation 0.624095865646037 %) -4.22%; (Thailand/16681/1984, Concentration 198.0 uM, Number of replicates 2.0, Standard deviation 0.6183745152543801 %) -5.47%.
In the case of `Nc1cccc2c(Cl)ccnc12`, the inhibition (Thailand/16681/1984, Concentration 49.95 uM, Number of replicates 2.0, Standard deviation 9.3539447807875 %) turned out to be 25.3% and the inhibition (Thailand/16681/1984, Concentration 99.9 uM, Number of replicates 2.0, Standard deviation 4.02175613474424 %) was determined as 68.2%.
As to `Nc1ccc(Cl)c2cccnc12`, the inhibition runs as follows: (Thailand/16681/1984, Concentration 49.95 uM, Number of replicates 2.0, Standard deviation 3.8383177085719704 %) -6.59%; (Thailand/16681/1984, Concentration 99.9 uM, Number of replicates 2.0, Standard deviation 5.003138959022175 %) -3.71%.
As for `Nc1ccnc2c(Cl)cccc12`, the inhibition runs as follows: (Thailand/16681/1984, Concentration 49.95 uM, Number of replicates 2.0, Standard deviation 2.736837302484984 %) -9.22%; (Thailand/16681/1984, Concentration 99.9 uM, Number of replicates 2.0, Standard deviation 4.13445849353631 %) -8.19%.
Turning to `CNC(=O)c1cc(Cl)ccc1NS(=O)(=O)c1ccc(C(=O)N(C)C)cc1`, the inhibition reads like this: (Thailand/16681/1984, Concentration 49.5 uM, Number of replicates 2.0, Standard deviation 0.43931539952348436 %) -0.006%; (Thailand/16681/1984, Concentration 99.01 uM, Number of replicates 2.0, Standard deviation 1.0448066347124485 %) 1.16%; (Thailand/16681/1984, Concentration 198.0 uM, Number of replicates 2.0, Standard deviation 2.436767925477247 %) 5.4%.
For the compound `O=Cc1ccc(N2CCC(C(=O)N3CCN(c4ccc(F)cc4F)CC3)CC2)cc1`, the inhibition under setting [1] worked out at 11.4%.
